{
  "source": "the supplement of paper PMC12282887",
  "experiment_in_all_cases": "promoter activity interaction Z-score (Lux/OD deviation from empty-vector control); higher = stronger promoter induction by the compound",
  "key": {"[1]": {"test_system": "E. coli BW25113 acrABp lux reporter", "method_in_brief": "(§1)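 Wild-type E. coli BW25113 and three single-gene deletion strains, each carrying a low-copy luxCDABE promoter reporter, were grown at 37°C in 40 µl LB Lennox per well of a 384-well plate. Every compound was applied at four 1:2 dilutions in biological duplicates, and OD600 and luminescence were read every 30 min for 12 h. Integration covered 0–8 h for wild type and 1–9 h for deletion strains, and wells under 10% of the median growth value were removed. Scores are Z-transformed residuals of growth-normalised luminescence fitted against a control.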"}, "[2]": {"test_system": "E. coli BW25113 marRABp lux reporter", "method_in_brief": "as §1"}, "[3]": {"test_system": "E. coli BW25113 micFp lux reporter", "method_in_brief": "as §1"}, "[4]": {"test_system": "E. coli BW25113 ompFp lux reporter", "method_in_brief": "as §1"}, "[5]": {"settings": "0.011 µg/ml, genetic background: wild type"}, "[6]": {"settings": "0.011 µg/ml, genetic background: ΔmarA"}, "[7]": {"settings": "0.011 µg/ml, genetic background: Δrob"}, "[8]": {"settings": "0.011 µg/ml, genetic background: ΔsoxS"}, "[9]": {"settings": "0.023 µg/ml, genetic background: wild type"}, "[10]": {"settings": "0.023 µg/ml, genetic background: ΔmarA"}, "[11]": {"settings": "0.023 µg/ml, genetic background: Δrob"}, "[12]": {"settings": "0.023 µg/ml, genetic background: ΔsoxS"}, "[13]": {"settings": "0.046 µg/ml, genetic background: wild type"}, "[14]": {"settings": "0.046 µg/ml, genetic background: ΔmarA"}, "[15]": {"settings": "0.046 µg/ml, genetic background: Δrob"}, "[16]": {"settings": "0.046 µg/ml, genetic background: ΔsoxS"}, "[17]": {"settings": "0.091 µg/ml, genetic background: wild type"}, "[18]": {"settings": "0.091 µg/ml, genetic background: ΔmarA"}, "[19]": {"settings": "0.091 µg/ml, genetic background: Δrob"}, "[20]": {"settings": "0.091 µg/ml, genetic background: ΔsoxS"}},
  "note": "± gives the standard deviation of the averaged measurements.",
  "data": [
    {"smiles": "C[C@@H]1O[C@@H]1P(=O)(O)O", "note": "[Fosfomycin]", "values": [
      {"measurement": "promoter activity interaction Z-score", "setting": "[1]; [5]", "result": "-0.0514 ± 0.17"},
      {"measurement": "promoter activity interaction Z-score", "setting": "[1]; [6]", "result": "0.0429 ± 0.25"},
      {"measurement": "promoter activity interaction Z-score", "setting": "[1]; [7]", "result": "0.201 ± 0.24"},
      {"measurement": "promoter activity interaction Z-score", "setting": "[1]; [8]", "result": "-0.0843 ± 0.31"},
      {"measurement": "promoter activity interaction Z-score", "setting": "[1]; [9]", "result": "0.134 ± 0.25"},
      {"measurement": "promoter activity interaction Z-score", "setting": "[1]; [10]", "result": "0.445 ± 0.43"},
      {"measurement": "promoter activity interaction Z-score", "setting": "[1]; [11]", "result": "0.174 ± 0.14"},
      {"measurement": "promoter activity interaction Z-score", "setting": "[1]; [12]", "result": "-0.242 ± 0.29"},
      {"measurement": "promoter activity interaction Z-score", "setting": "[1]; [13]", "result": "-0.142 ± 0.12"},
      {"measurement": "promoter activity interaction Z-score", "setting": "[1]; [14]", "result": "-0.284 ± 0.14"},
      {"measurement": "promoter activity interaction Z-score", "setting": "[1]; [15]", "result": "0.229 ± 0.37"},
      {"measurement": "promoter activity interaction Z-score", "setting": "[1]; [16]", "result": "0.118 ± 0.17"},
      {"measurement": "promoter activity interaction Z-score", "setting": "[1]; [17]", "result": "1.76 ± 0.8"},
      {"measurement": "promoter activity interaction Z-score", "setting": "[1]; [18]", "result": "2.58 ± 0.66"},
      {"measurement": "promoter activity interaction Z-score", "setting": "[1]; [19]", "result": "1.15 ± 0.18"},
      {"measurement": "promoter activity interaction Z-score", "setting": "[1]; [20]", "result": "0.198 ± 1.3"},
      {"measurement": "promoter activity interaction Z-score", "setting": "[2]; [5]", "result": "0.112 ± 0.27"},
      {"measurement": "promoter activity interaction Z-score", "setting": "[2]; [6]", "result": "0.0292 ± 0.18"},
      {"measurement": "promoter activity interaction Z-score", "setting": "[2]; [7]", "result": "-0.0327 ± 0.12"},
      {"measurement": "promoter activity interaction Z-score", "setting": "[2]; [8]", "result": "0.00491 ± 0.17"},
      {"measurement": "promoter activity interaction Z-score", "setting": "[2]; [9]", "result": "0.0365 ± 0.015"},
      {"measurement": "promoter activity interaction Z-score", "setting": "[2]; [10]", "result": "0.0557 ± 0.48"},
      {"measurement": "promoter activity interaction Z-score", "setting": "[2]; [11]", "result": "-0.0686 ± 0.17"},
      {"measurement": "promoter activity interaction Z-score", "setting": "[2]; [12]", "result": "-0.0756 ± 0.00091"},
      {"measurement": "promoter activity interaction Z-score", "setting": "[2]; [13]", "result": "-0.461 ± 0.53"},
      {"measurement": "promoter activity interaction Z-score", "setting": "[2]; [14]", "result": "-0.206 ± 0.0084"},
      {"measurement": "promoter activity interaction Z-score", "setting": "[2]; [15]", "result": "-0.0852 ± 0.1"},
      {"measurement": "promoter activity interaction Z-score", "setting": "[2]; [16]", "result": "0.136 ± 0.17"},
      {"measurement": "promoter activity interaction Z-score", "setting": "[2]; [17]", "result": "1.62 ± 0.061"},
      {"measurement": "promoter activity interaction Z-score", "setting": "[2]; [18]", "result": "1.31 ± 0.6"},
      {"measurement": "promoter activity interaction Z-score", "setting": "[2]; [19]", "result": "0.576 ± 0.054"},
      {"measurement": "promoter activity interaction Z-score", "setting": "[2]; [20]", "result": "1.75 ± 0.052"},
      {"measurement": "promoter activity interaction Z-score", "setting": "[3]; [5]", "result": "-0.227 ± 0.25"},
      {"measurement": "promoter activity interaction Z-score", "setting": "[3]; [6]", "result": "0.053 ± 0.061"},
      {"measurement": "promoter activity interaction Z-score", "setting": "[3]; [7]", "result": "-0.0521 ± 0.036"},
      {"measurement": "promoter activity interaction Z-score", "setting": "[3]; [8]", "result": "-0.3 ± 0.065"},
      {"measurement": "promoter activity interaction Z-score", "setting": "[3]; [9]", "result": "-0.0683 ± 0.18"},
      {"measurement": "promoter activity interaction Z-score", "setting": "[3]; [10]", "result": "0.0385 ± 0.078"},
      {"measurement": "promoter activity interaction Z-score", "setting": "[3]; [11]", "result": "-0.0229 ± 0.046"},
      {"measurement": "promoter activity interaction Z-score", "setting": "[3]; [12]", "result": "-0.31 ± 0.0043"},
      {"measurement": "promoter activity interaction Z-score", "setting": "[3]; [13]", "result": "-0.471 ± 0.25"},
      {"measurement": "promoter activity interaction Z-score", "setting": "[3]; [14]", "result": "-0.104 ± 0.084"},
      {"measurement": "promoter activity interaction Z-score", "setting": "[3]; [15]", "result": "-0.121 ± 0.023"},
      {"measurement": "promoter activity interaction Z-score", "setting": "[3]; [16]", "result": "0.017 ± 0.027"},
      {"measurement": "promoter activity interaction Z-score", "setting": "[3]; [17]", "result": "0.578 ± 0.33"},
      {"measurement": "promoter activity interaction Z-score", "setting": "[3]; [18]", "result": "-0.163 ± 0.034"},
      {"measurement": "promoter activity interaction Z-score", "setting": "[3]; [19]", "result": "-0.0601 ± 0.12"},
      {"measurement": "promoter activity interaction Z-score", "setting": "[3]; [20]", "result": "-0.264 ± 0.2"},
      {"measurement": "promoter activity interaction Z-score", "setting": "[4]; [5]", "result": "0.269 ± 0.034"},
      {"measurement": "promoter activity interaction Z-score", "setting": "[4]; [6]", "result": "0.352 ± 0.034"},
      {"measurement": "promoter activity interaction Z-score", "setting": "[4]; [7]", "result": "-0.181 ± 0.21"},
      {"measurement": "promoter activity interaction Z-score", "setting": "[4]; [8]", "result": "0.154 ± 0.62"},
      {"measurement": "promoter activity interaction Z-score", "setting": "[4]; [9]", "result": "0.162 ± 0.32"},
      {"measurement": "promoter activity interaction Z-score", "setting": "[4]; [10]", "result": "0.534 ± 0.28"},
      {"measurement": "promoter activity interaction Z-score", "setting": "[4]; [11]", "result": "0.297 ± 0.084"},
      {"measurement": "promoter activity interaction Z-score", "setting": "[4]; [12]", "result": "-0.146 ± 0.43"}
    ]}
  ]
}
